Among all 360,000 compounds or so, about 9,100 (2.5%) were called active. Not shown: some 4% with an inconclusive outcome. Cut-off read from the data, not from the text of the source: active = max response below about -50%; inconclusive = no clear call, values can overlap the other calls; inactive = above that. Shown is part of a subset that was picked to be rich in actives.
Biological target: D(3) dopamine receptor (Homo sapiens) (UniProt P35462)
Test: qHTS of D3 Dopamine Receptor Antagonist: qHTS
Conditions: D3R cells, DiscoveRx beta-arrestin luminescence, antagonist mode; hits give low values
In short: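 Cells expressing the human receptor were seeded at 1500 cells/well, incubated overnight at 37 degrees C in 5% CO2, then exposed to library compounds with dopamine controls for 90 minutes at 37 degrees C before luminescent detection.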
% is set by controls: 0 for no effect and ±100 for the full control effect.

D(3) dopamine receptor (Homo sapiens), sequence (P35462 whole entry, looked up): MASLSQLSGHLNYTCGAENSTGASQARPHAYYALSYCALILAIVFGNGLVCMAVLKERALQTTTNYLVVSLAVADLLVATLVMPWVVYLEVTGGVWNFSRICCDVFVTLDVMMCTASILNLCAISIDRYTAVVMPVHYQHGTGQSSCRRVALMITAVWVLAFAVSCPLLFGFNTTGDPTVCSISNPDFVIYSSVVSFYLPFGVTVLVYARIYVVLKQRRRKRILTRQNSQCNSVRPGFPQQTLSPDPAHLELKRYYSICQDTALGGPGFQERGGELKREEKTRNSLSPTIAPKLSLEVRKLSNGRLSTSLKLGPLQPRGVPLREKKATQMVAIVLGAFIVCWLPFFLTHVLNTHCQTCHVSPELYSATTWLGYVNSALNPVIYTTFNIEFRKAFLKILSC

Row | SMILES | max response, negative = inhibition
1 | COc1ccccc1C(=O)NCCC(=O)NC1=NCCS1 | 0% (inactive)
2 | O=C(/C=C/c1ccccc1[N+](=O)[O-])OCC(=O)N1CCCC1 | 9.84% (inactive)
3 | COc1ccc(C(C)C)cc1-c1ccc2nncn2c1 | -20% (inactive)
4 | CCCCc1ccc(S(=O)(=O)NC(=O)C2(C)CCN2C(=O)c2c(C)noc2C)cc1 (stereo not given) | 0% (inactive)
5 | CCc1nc2ccc(C(=O)Nc3cc(-c4ccccc4)ccc3OC)cn2c1N(CC)CC(=O)N(C)C | -16.4% (inactive)
6 | O=C1NN(c2ccccc2)C(=O)/C1=C/c1ccc(-c2cccc(C(=O)O)c2)o1 | -54.9% (active)
7 | O=C(CO/N=C/c1ccccc1OC(F)F)NC1CCCC1 | 8.59% (inactive)
8 | C[N+](C)(C)CCNC(=O)c1c[nH]c2ccccc12 | 0% (inactive)
9 | Clc1ccccc1-c1cc(COc2ccc3ccccc3c2)no1 | -0.665% (inactive)
10 | Clc1nc(NC2CCCC2)nc(N2CCOCC2)n1 | 16.5% (inactive)
11 | CC(=O)c1cccc(-c2cnc3c(NC=O)cc(-c4ccccc4Oc4ccccc4)cn23)c1 | 31% (inactive)
12 | COC(=O)C1(C(=O)OC)C[C@H](c2ccccc2)N(Cc2ccccc2OC)[C@@H]1c1ccccc1 | -25.4% (inactive)
13 | COc1ccccc1NC(=S)N1CCN(C(c2ccccc2)c2ccccc2)CC1 | -5.17% (inactive)
14 | CCc1ccccc1NC(=O)[C@@H]1CCC(=O)N1C1OC(=O)c2c1ccc(OC)c2OC (stereo not given in full) | -18.1% (inactive)
15 | COc1ccc(/C=C(\NC(=O)c2ccccc2)C(=O)NCCN2CCOCC2)cc1OC | -3.81% (inactive)
16 | O=C(CN1CCN(Cc2ccccc2)CC1)Nc1ccc(F)c(F)c1 | -16.4% (inactive)
17 | COc1ccc(Br)cc1/C=N/Nc1ccc(S(=O)(=O)Nc2ccccc2C(=O)O)cc1[N+](=O)[O-] | -66% (active)
18 | CCOC(=O)N1CCC(Nc2c(NCCN3CCN(c4cccc(Cl)c4)CC3)c(=O)c2=O)CC1 | 0.472% (inactive)
19 | COc1ccc(S(=O)(=O)N2CCCC2)c(C)c1C | -3.98% (inactive)
20 | Cc1cc(C)c2nc(N(CCN(C)C)C(=O)/C=C/c3cccs3)sc2c1 | -2.22% (inactive)
21 | Cc1ccc(N2CCN(S(=O)(=O)c3ccc(F)cc3)CC2)c(C)c1 | -54.7% (active)
22 | O=C(O)C1=C(C(=O)O)C2CCC1C2 | -3.55% (inactive)
23 | CC1CCC2(CC1)NC(=O)N(CC(=O)NCc1ccco1)C2=O (stereo not given) | -7.59% (inactive)

Row | SMILES | max response, negative = inhibition
24 | CC1(C(=O)NCc2ccccc2)CSCC(=O)N1CCCN1CCOCC1 (stereo not given) | 2.3% (inactive)
25 | Cc1c(NS(=O)(=O)c2ccc(NC3CCCC3)c([N+](=O)[O-])c2)c(=O)n(-c2ccccc2)n1C | -21.5% (inactive)
26 | CCCCNCCS(=O)(=O)NCc1ccccc1 | -71.2% (active)
27 | CC(=O)c1nn(-c2ccccc2)c(=Nc2ccccc2)cc1C | 18.5% (inactive)
28 | COC(=O)c1ccc2nc(C3CCCCC3)c(Cc3cccc(F)c3)n2c1 | 10.5% (inactive)
29 | COc1ccc(NC(=O)CSc2nnnn2-c2cccc(OC)c2)cc1 | 26.1% (inactive)
30 | Cc1ccc(S(=O)(=O)n2nc(OC(=O)C(C)(C)C)cc2N)cc1 | -4.07% (inactive)
31 | COc1ccccc1NC(=O)C1CCN(C(=O)c2ccc(C(C)(C)C)cc2)CC1 | -52% (active)
32 | CSc1ncnc2c1ncn2CCCNCC(C)c1ccccc1 (stereo not given) | 1.7% (inactive)
33 | CC(C)NC(=O)C1(C)CCCCCN1C(=O)c1ccc(-c2ccccc2)cc1 (stereo not given) | 15.2% (inactive)
34 | CSc1ncccc1C(=O)NCC(c1ccco1)N1CCCCC1 (stereo not given) | 9.6% (inactive)
35 | CC(=O)c1cccc(-c2cnc3c(NC=O)cc(-c4cccc(C(=O)N(C)C)c4)cn23)c1 | 39.2% (inactive)
36 | CCOc1ccc(CCN2C(=O)C(=O)N([C@@H](CC(C)C)CN3CCC[C@H]3CN3C(=O)C(=O)NC[C@@H]3Cc3ccccc3)C[C@@H]2CC(C)C)cc1 | 2.39% (inactive)
37 | Cc1cccc(OCC(O)CN2CCN(S(=O)(=O)c3ccc(C)cc3C)CC2)c1 (stereo not given) | -9.79% (inactive)
38 | O=C(COc1ccc(S(=O)(=O)N2CCCC2)cc1[N+](=O)[O-])N1CCCCC1 | -6.05% (inactive)
39 | NCCCCC(C(=O)O)N(C(=O)OCc1ccccc1)C(=O)OCc1ccccc1 (stereo not given) | -55.1% (active)
40 | COc1ccc(CN2C3CCCC2CC(NC(=O)c2cccc(F)c2)C3)cc1 (stereo not given) | -88.5% (active)
41 | CSCCC(c1nnnn1Cc1ccccc1)N1CCN(C/C=C/c2ccccc2)CC1 (stereo not given) | -87.8% (active)
42 | CO[C@@H]1CN(C)C(=O)c2cc(NC(=O)Nc3cc(F)ccc3F)ccc2OC[C@H](C)N(C(=O)c2ccccn2)C[C@@H]1C | -21.4% (inactive)
43 | O=C(NCc1cccnc1)c1cc(C2CCCN(C(=O)CCCc3ccccc3)C2)on1 (stereo not given) | 33.8% (inactive)
44 | CCCNC(=O)C1(C)CCCN(Cc2cccc(C(F)(F)F)c2)C1 (stereo not given) | 27.1% (inactive)
45 | CCCCCCNC(=O)O[C@H]1CN(C(=O)OC(C)C)N(C(=O)OC(C)C)[C@@H]2CN(S(=O)(=O)c3ccc(C)cc3)C[C@]12O | 1.36% (inactive)
46 | CCN1CCN(C(c2cccnc2)c2cc(Cl)c3cccnc3c2O)CC1 (stereo not given) | -91.7% (active)

Row | SMILES | max response, negative = inhibition
47 | Cc1ccc(C(=O)NC(C)C(c2cccs2)N2CCOCC2)cc1C (stereo not given) | -24.7% (inactive)
48 | CCCCN(C)C(=O)C1CCN(Cc2ccccn2)CC1 | -26.1% (inactive)
49 | CCN(CC)c1ncnc2c1ncn2[C@H]1CN(Cc2cccs2)C[C@@H](CO)O1 | -18.3% (inactive)
50 | CCc1nc2c(OCCOc3ccccc3)cccn2c1N(C)C(=O)c1ccc(OC)cc1 | -76.4% (active)
51 | OCCc1ccc(NCCc2ccco2)cc1 | 11.1% (inactive)
52 | CN(C)C(=O)c1cccc(-c2cnc3c(NC=O)cc(-c4ccc(F)cc4)cn23)c1 | 95.3% (inactive)
53 | S=C(NN=Cc1ccccn1)Nc1ccccn1 | -27% (inactive)
54 | Cc1ccc(NC(=O)[C@H](Cc2ccccc2)NC(=O)CC[C@H]2O[C@@H](n3ccc(=O)[nH]c3=O)[C@H](O)[C@@H]2O)cc1C | -15.6% (inactive)
55 | COc1cccc(-c2cc3nc(NCc4ccccc4OC)n(C)c(=O)c3s2)c1 | 23.1% (inactive)
56 | COc1ccc(C2C(C#N)=C(N)Oc3n[nH]c(C)c32)cc1CN1CCN(c2ccc(F)cc2)CC1 (stereo not given) | -95% (active)
57 | COc1ccc(CC(=O)NCC(=O)N/N=C/c2cc(Br)ccc2OC)cc1 | 20.7% (inactive)
58 | Cc1ccc(C(NC(=O)C2CCN(CCOc3ccc(Cl)cc3Cl)CC2)c2ccccn2)cc1 (stereo not given) | -3.28% (inactive)
59 | C=C(C)C(=O)O[C@H]1C/C(C)=C\C(=O)/C=C(\C)[C@H](O)[C@@H]2OC(=O)C(=C)[C@@H]21 | -61.4% (active)
60 | Cc1nn(C)cc1C(=O)NNC(=S)Nc1ccc(Cl)cc1 | -63.2% (active)
61 | O=C(OCc1ccccc1)N1CCC2CC1c1ccc(-c3ccc4c(c3)OCO4)cc12 (stereo not given) | -78.9% (active)
62 | O=S(=O)(c1ccccc1)c1nc(-c2ccccc2)oc1NCCCN1CCOCC1 | -64.3% (active)
63 | O=C(NC1=CC(=O)c2ccccc2C1=O)c1ccccc1 | -88.8% (active)
64 | COc1ccc(/C(N)=N/OC(=O)Cc2ccccc2)cc1 | -0.193% (inactive)
65 | CC(O)C(NS(=O)(=O)c1ccc(Cl)cc1)C(=O)OCc1cc([N+](=O)[O-])cc2c1OCOC2 (stereo not given) | -82.9% (active)
66 | CC1=C(C(=O)N2CCOCC2)CC(CC(=O)NCC2CCCCC2)C(=O)N1Cc1ccc(F)cc1 (stereo not given) | -11.1% (inactive)
67 | O=S1(=O)CCN(Cc2ccccc2)CC1 | -8.1% (inactive)
68 | O=c1[nH][nH]c2c1[C@H](c1ccc(Cl)cc1)O[C@H](CCc1ccccc1)C2 | -23.3% (inactive)
69 | CC1(C(=O)NS(=O)(=O)Cc2cccc(Cl)c2)CCN1C(=O)Cc1ccc(Cl)cc1Cl (stereo not given) | 5.64% (inactive)

Row | SMILES | max response, negative = inhibition
70 | CC(C)C(c1nnnn1Cc1ccccc1)N1CCC(C(N)=O)CC1 (stereo not given) | 14.4% (inactive)
71 | CCOc1ccc2[nH]c(=O)c(CN(CCCO)C(C)=O)cc2c1 | 3.99% (inactive)
72 | COC(=O)[C@@]12C[C@@H](CC(=O)NCCCCc3ccccc3)C(=O)N(Cc3ccccc3)C1=CCC(C)(C)C2 | -9.89% (inactive)
73 | CC(=O)c1ccc(NC(=O)Nc2ccc([N+](=O)[O-])cc2C)cc1 | -18.2% (inactive)
74 | Cc1cc(=O)oc(C)c1C(=O)NCc1ccc(F)cc1 | -14.8% (inactive)
75 | COC(=O)c1cc(S(=O)(=O)NC2CCN(Cc3ccccc3)CC2)cn1C | 11.7% (inactive)
76 | Cc1ccc(NC(=O)CN2CCc3ccccc3C2)cc1 | -84.2% (active)
77 | CC[C@@]12C(=O)N(c3ccccc3)C(=O)N1[C@H](c1ccc(Br)cc1)[C@@H]1C(=O)N(C(C)(C)C)C(=O)[C@@H]12 | -54% (active)
78 | CCCS(=O)(=O)NC(=O)C1(C)CCN(C(=O)c2sccc2C)C1 (stereo not given) | 18.5% (inactive)
79 | COc1ccc2cc1Oc1ccc(cc1)C[C@H]1c3cc(c(OC)cc3CCN1C)Oc1c(O)c(OC)cc3c1[C@H](C2)N(C)CC3 | -18.7% (inactive)
80 | CN(C)CCNC(=O)c1ccc(-c2cn3c(-c4ccc(Oc5ccccc5)cc4)cnc3cn2)cc1 | -27.6% (inactive)
81 | C[C@@H]1CN([C@H](C)CO)C(=O)CCCn2cc(nn2)CO[C@H]1CN(C)S(C)(=O)=O | 12.7% (inactive)
82 | O=C1Nc2ccccc2-n2nnnc2C1N1CCN(c2cccc(C(F)(F)F)n2)CC1 (stereo not given) | 11.4% (inactive)
83 | CCNC(=O)C1(C)CCCN(C(=O)c2c(C)noc2C)C1 (stereo not given) | 0% (inactive)
84 | COc1ccccc1CC1(C)C(=O)Nc2ccc(OC(F)(F)F)cc21 (stereo not given) | -16.9% (inactive)
85 | COc1cccc(C(NC(C)=O)c2nc(-c3ccccc3OC)cs2)c1 (stereo not given) | 0% (inactive)
86 | O=C(CSc1ncn[nH]1)Nc1ccc(Br)cc1Br | -17.2% (inactive)
87 | Cc1ccc(C(=O)N/C(=C/c2cccnc2)C(=O)O)cc1 | 0% (inactive)
88 | Cc1cccc(N2C(=O)N3[C@H](c4ccc(F)cc4)[C@@H]4C(=O)N(C5CCCCC5)C(=O)[C@@H]4[C@]3(Cc3ccccc3)C2=O)c1 | -58.6% (active)
89 | CN(C)CCNc1ccc(-c2n[nH]c(=O)c3ccccc23)cc1[N+](=O)[O-] | -21.7% (inactive)
90 | OCCNc1nc(Nc2ccc(Cl)c(Cl)c2)nc2ccccc12 | -28.2% (inactive)

From PubChem BioAssay AID652054 (National Center for Advancing Translational Sciences (NCATS), 2013)
